# PMC9911399, “Two distinct binding modes provide the RNA-binding protein RbFox with extraordinary sequence specificity”
# Numbering of substitutions follows the chain as printed; changes in the protein carry UniProt numbers. The full ranking holds about 16,000 sequences; the median of “ka relative to ugcaugu” is about 0.0091, and the highest 2% start at about 0.032. Many of the other results were omitted from the sample, so the highest values are more common in it than they were.
# T1: RBFOX1 RRM (Homo sapiens, UniProt Q9NWB1 109-208)
# T1 sequence: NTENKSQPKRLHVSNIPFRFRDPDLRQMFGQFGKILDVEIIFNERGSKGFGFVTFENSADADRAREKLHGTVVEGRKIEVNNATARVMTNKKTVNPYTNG
# B1: GACCAGC (DNA:RNA)
# RNA: GGGAGACCGGAAUUCAGAUUGUCCGACCAGCUUAAAUCCCGUCGUAGCCACCA
# DNA 1: CAATCTGAATTCCGGTCTCCC
# DNA 2: TGGTGGCTACGACGGGATT
# B2: GGGGUCA (DNA:RNA)
# RNA: B1 RNA with A26G, C27G, C28G, A29U, G30C, C31A
# DNA 1: CAATCTGAATTCCGGTCTCCC
# DNA 2: TGGTGGCTACGACGGGATT
# B3: AGGUCAC (DNA:RNA)
# RNA: B1 RNA with G25A, A26G, C27G, C28U, A29C, G30A
# DNA 1: CAATCTGAATTCCGGTCTCCC
# DNA 2: TGGTGGCTACGACGGGATT
# B4: CCUAGCG (DNA:RNA)
# RNA: GGGAGACCGGAAUUCAGAUUGUCCCCUAGCGUUAAAUCCCGUCGUAGCCACCA
# DNA 1: CAATCTGAATTCCGGTCTCCC
# DNA 2: TGGTGGCTACGACGGGATT
# B5: GAAUCAG (DNA:RNA)
# RNA: B1 RNA with C27A, C28U, A29C, G30A, C31G
# DNA 1: CAATCTGAATTCCGGTCTCCC
# DNA 2: TGGTGGCTACGACGGGATT
# B6: UUGAAGG (DNA:RNA)
# RNA: B4 RNA with C25U, C26U, U27G, G29A, C30G
# DNA 1: CAATCTGAATTCCGGTCTCCC
# DNA 2: TGGTGGCTACGACGGGATT
# B7: CUUACUA (DNA:RNA)
# RNA: B4 RNA with C26U, G29C, C30U, G31A
# DNA 1: CAATCTGAATTCCGGTCTCCC
# DNA 2: TGGTGGCTACGACGGGATT
# B8: UCUCGCU (DNA:RNA)
# RNA: B4 RNA with C25U, A28C, G31U
# DNA 1: CAATCTGAATTCCGGTCTCCC
# DNA 2: TGGTGGCTACGACGGGATT
# B9: GCGGCGG (DNA:RNA)
# RNA: B4 RNA with C25G, U27G, A28G, G29C, C30G
# DNA 1: CAATCTGAATTCCGGTCTCCC
# DNA 2: TGGTGGCTACGACGGGATT
# B10: GCGGUUC (DNA:RNA)
# RNA: B1 RNA with A26C, C27G, C28G, A29U, G30U
# DNA 1: CAATCTGAATTCCGGTCTCCC
# DNA 2: TGGTGGCTACGACGGGATT
# B11: GCGGGAU (DNA:RNA)
# RNA: B4 RNA with C25G, U27G, A28G, C30A, G31U
# DNA 1: CAATCTGAATTCCGGTCTCCC
# DNA 2: TGGTGGCTACGACGGGATT
# B12: GCGGUUG (DNA:RNA)
# RNA: B4 RNA with C25G, U27G, A28G, G29U, C30U
# DNA 1: CAATCTGAATTCCGGTCTCCC
# DNA 2: TGGTGGCTACGACGGGATT
# B13: GGGAGAU (DNA:RNA)
# RNA: B4 RNA with C25G, C26G, U27G, C30A, G31U
# DNA 1: CAATCTGAATTCCGGTCTCCC
# DNA 2: TGGTGGCTACGACGGGATT
# B14: CGCGGAU (DNA:RNA)
# RNA: B4 RNA with C26G, U27C, A28G, C30A, G31U
# DNA 1: CAATCTGAATTCCGGTCTCCC
# DNA 2: TGGTGGCTACGACGGGATT
# B15: GGGGAUU (DNA:RNA)
# RNA: B1 RNA with A26G, C27G, C28G, G30U, C31U
# DNA 1: CAATCTGAATTCCGGTCTCCC
# DNA 2: TGGTGGCTACGACGGGATT
# B16: CGGGGAU (DNA:RNA)
# RNA: B4 RNA with C26G, U27G, A28G, C30A, G31U
# DNA 1: CAATCTGAATTCCGGTCTCCC
# DNA 2: TGGTGGCTACGACGGGATT
# B17: GGAGAUU (DNA:RNA)
# RNA: B1 RNA with A26G, C27A, C28G, G30U, C31U
# DNA 1: CAATCTGAATTCCGGTCTCCC
# DNA 2: TGGTGGCTACGACGGGATT
# B18: GGGGGAU (DNA:RNA)
# RNA: B4 RNA with C25G, C26G, U27G, A28G, C30A, G31U
# DNA 1: CAATCTGAATTCCGGTCTCCC
# DNA 2: TGGTGGCTACGACGGGATT
# B19: GCGGAUU (DNA:RNA)
# RNA: B1 RNA with A26C, C27G, C28G, G30U, C31U
# DNA 1: CAATCTGAATTCCGGTCTCCC
# DNA 2: TGGTGGCTACGACGGGATT
# B20: GGGAAUU (DNA:RNA)
# RNA: B1 RNA with A26G, C27G, C28A, G30U, C31U
# DNA 1: CAATCTGAATTCCGGTCTCCC
# DNA 2: TGGTGGCTACGACGGGATT
# Molecular target: T1, RBFOX1 RRM
# Assay: EMSA; HiTS-Eq, 1 nM pool, 10 min; buffer printed only for the single-RNA assays: 10 mM Tris pH 7.5, 150 mM NaCl, 3.4 mM EDTA, 0.001% NP-40, 30 C
# Details: tags: His6 N-terminal (pET28a); label: 5' 32P
# Procedure, shortened: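 Purified wild-type or mutant RbFox RRM at increasing concentrations was equilibrated with 1 nM of 5′-radiolabelled RNA carrying 7 randomized nucleotides for 10 min in 50 µL. Unbound RNA was separated by 8% native PAGE and sequenced. Relative association constants came from read-count changes of each RNA species compared with the control reaction, normalised to the cognate motif.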
row,Binder,binding signal
1,B1,0.00826 KA relative to UGCAUGU
2,B2,0.0251 KA relative to UGCAUGU
3,B3,0.0109 KA relative to UGCAUGU
4,B4,0.00608 KA relative to UGCAUGU
5,B5,0.00941 KA relative to UGCAUGU
6,B6,0.0111 KA relative to UGCAUGU
7,B7,0.00319 KA relative to UGCAUGU
8,B8,0.0104 KA relative to UGCAUGU
9,B9,0.0288 KA relative to UGCAUGU
10,B10,0.0202 KA relative to UGCAUGU
11,B11,0.0486 KA relative to UGCAUGU
12,B12,0.0329 KA relative to UGCAUGU
13,B13,0.0316 KA relative to UGCAUGU
14,B14,0.0187 KA relative to UGCAUGU
15,B15,0.038 KA relative to UGCAUGU
16,B16,0.0184 KA relative to UGCAUGU
17,B17,0.0219 KA relative to UGCAUGU
18,B18,0.0252 KA relative to UGCAUGU
19,B19,0.0163 KA relative to UGCAUGU
20,B20,0.0335 KA relative to UGCAUGU
